Reference: PubChem BioAssay AID720697 (Broad Institute, 2013)
Potency and affinity values are given separately. Results filed as inconclusive are left out. A call without a number means that no potency is given here. Activity calls are given as the source filed them.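 Rule for the calls: active = signal loss with fitted half-maximal concentration at or below twice the top valid tested dose in every test run; inconclusive = runs disagree, flat 30 to 70% signal loss, or poor fit; inactive = all runs flat, opposite direction, or potency beyond limit.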

test: general mammalian cell viability loss – inhibitor set, cherry-pick, set 2, cytotoxicity control for miR-122 modulator project, dose response (AID 720697); conditions: HEK293T viability, CellTiter-Glo luminescence, 48 h; series mostly up to 26 µM

Compound | outcome | activity change, negative = cytotoxicity
CC(C)NC(=O)Nc1ccc2c(c1)C(=O)N(C)[C@@H]1CC[C@@H](CC(=O)NCC(F)(F)F)O[C@@H]1CO2 | inactive | 
CCCNC(=O)N1[C@H](CO)[C@@H](c2ccccc2)[C@H]1CNC(=O)c1ccccc1 | inactive | 
Cc1ccccc1-c1nc(CN2CCCC(C(=O)NCCCN3CCOCC3)C2)c(C)o1 (stereo not drawn) | inactive | 
CCC(=O)N(C)C[C@H]1Oc2cc(C#CC3CCCCC3)ccc2S(=O)(=O)N([C@@H](C)CO)C[C@H]1C | inactive | 
CC(=O)N1[C@H](CO)[C@@H](c2ccccc2)[C@H]1CN(CC(C)C)C(=O)c1ccccn1 | inactive | 
C/C=C/c1ccc([C@H]2[C@@H](CO)N(C(=O)COC)[C@H]2CNC(=O)CC)cc1 | inactive | 
C[C@@H]1CN([C@@H](C)CO)S(=O)(=O)c2ccc(C#CC3CC3)cc2O[C@@H]1CN(C)C(=O)c1cccc(F)c1 | inactive | 
CC(C)C(=O)Nc1ccc2c(c1)C(=O)N(C)[C@@H]1CC[C@@H](CC(=O)NCC3CC3)O[C@H]1CO2 | inactive | 
CN1C(=O)c2cc(NC(=O)c3ccc(F)cc3)ccc2OC[C@@H]2O[C@@H](CC(=O)O)CC[C@@H]21 | inactive | 
OC(c1cc(C(F)(F)F)nc2c(Cl)cc(Cl)cc12)C1CCCCN1 (stereo not drawn) | inactive | 
O=C(Nc1ncc(Cc2cccc(C(F)(F)F)c2)s1)c1ccc(-c2cccc([N+](=O)[O-])c2)o1 |  | -25.5% [at 6 µM] (inactive)
CC(C)c1ccc(NC(=O)C[C@H]2CC[C@H]3[C@@H](COc4ccc(NC(=O)Nc5ccc(F)c(F)c5)cc4C(=O)N3C)O2)cc1 | inactive | 
CC(C)CC#Cc1ccc([C@H]2[C@@H](CO)N3CCCCN(S(=O)(=O)Cc4ccccc4)C[C@H]23)cc1 | inactive | 
C[C@@H]1CN([C@@H](C)CO)C(=O)c2cccc(NC(=O)c3ccc(-c4nccs4)cc3)c2O[C@H]1CN(C)Cc1ccc2c(c1)OCO2 | inactive | 
CNC[C@@H]1Oc2cc(C#Cc3cccc(OC)c3)ccc2S(=O)(=O)N([C@@H](C)CO)C[C@@H]1C | inactive | 
COc1cccc(S(=O)(=O)N(C)C[C@@H]2Oc3cc(C4=CCCC4)ccc3S(=O)(=O)N([C@H](C)CO)C[C@@H]2C)c1 | inactive | 
C[C@@H]1CN([C@H](C)CO)C(=O)c2cccc(NC(=O)c3ccc(-c4nccs4)cc3)c2O[C@H]1CN(C)S(=O)(=O)c1ccc(F)cc1 | inactive | 

Compound | outcome | activity change, negative = cytotoxicity
COc1ccc(NC(=O)Cn2nnc(C(=O)NCc3ccccc3OC)c2N)cc1Cl | inactive | 
Cc1ccnc(Nc2nc(-c3c(C)nc4sccn34)cs2)c1 | inactive | 
CN1C(=O)c2cc(NC(=O)c3ccc(C(F)(F)F)cc3)ccc2OC[C@H]2O[C@H](CC(=O)O)CC[C@@H]21 | inactive | 
C[C@@H]1CN([C@@H](C)CO)S(=O)(=O)c2ccc(C3=CCCCC3)cc2O[C@@H]1CN(C)C(=O)Cc1ccncc1 | inactive | 
O=C(Nc1ccc(F)cc1)N1C[C@@H]2[C@H](c3ccccc31)[C@H](CO)N2C(=O)Cc1ccccc1 | inactive | 
CNC[C@H]1Oc2cc(C#CC3CCCC3)ccc2S(=O)(=O)N([C@H](C)CO)C[C@H]1C | inactive | 
CCN(C[C@H]1N[C@@H](CO)[C@@H]1c1ccc(C2=CCCC2)cc1)C(=O)c1ccncc1 | inactive | 
Cc1nn(C)cc1NC(=O)C[C@H]1CC[C@@H]2[C@H](COc3ccc(NC(=O)Nc4cccc(Cl)c4)cc3C(=O)N2C)O1 | inactive | 
N#Cc1ccc(C(=O)Nc2ccc(N3CCN(C(=O)c4ccco4)CC3)cc2)c(F)c1 |  | -30.3% [at 6 µM] (inactive)
Fc1ccccc1-c1nc(-c2ccncc2)no1 |  | -1.62% [at 6 µM] (inactive)
COc1ccc2[nH]c(C(=O)O)c(NS(=O)(=O)c3ccc(Cl)s3)c2c1 | inactive | 
CCC(=O)N1C[C@H]2[C@@H](c3ccccc31)[C@H](CO)N2C(=O)Nc1ccccc1F | inactive | 
C/C=C/c1ccc2c(c1)O[C@H](CN(C)C(=O)Nc1cccc(F)c1)[C@H](C)CN([C@@H](C)CO)S2(=O)=O | inactive | 
C/C=C/c1ccc([C@H]2[C@@H](CNC(=O)c3ccncc3)N(C(=O)CC)[C@H]2CO)cc1 | inactive | 
Cc1ccc(S(=O)(=O)Nc2ccc3c(c2)C(=O)N(C)[C@@H]2CC[C@@H](CC(=O)NCCc4ccncc4)O[C@@H]2CO3)cc1 | inactive | 
CC(=O)Nc1ccc2c(c1)C(=O)N(C)[C@H]1CC[C@H](CC(=O)NC3CCCCC3)O[C@@H]1CO2 | inactive | 
